From PubChem BioAssay
FLuc inh: Firefly luciferase inhibition profiling of diverse chemical library using quantitative high-throughput screening. Potency, µM (highest dose often 115 µM), most hits filed as inhibitors. Luciferin 4-monooxygenase (Photinus pyralis), P08659. purified P. pyralis luciferase, luminescence, biochemical. 76,000 tested, 2.5% active; further: nearly all actives have a fitted effect of over 65% in size
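Luminescence read by CCD imaging after purified firefly luciferase (10nM final) was added to substrate buffer holding 10uM D-luciferin and 10uM ATP, pH 7.5, pre-dosed with compound.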
3T3 cytotox: Cytotoxic Profiling in NIH 3T3 Cell Line of Diverse Libraries Using Quantitative High-Throughput Screening. NIH 3T3 viability, CellTiter-Glo ATP luminescence, 48-72 h. Potency, µM (series often up to 96.7 µM), for the others: at the highest dose activity change, negative = cytotoxicity, hits mostly inhibitors. 94,000 tested, 4.3% active. AID 1345082, 2018; further: nearly all actives have a fitted effect of over 55% in size
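Cells were seeded at 400 per well, treated with pin-transferred compound, and kept 48 or 72 hr at 37 °C before CellTiter-Glo addition and luminescence imaging of cellular ATP.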
GPT2 inhibitor: Primary qHTS assay for inhibitors of Glutamate pyruvate transaminase 2 (GPT2). Alanine aminotransferase 2 (Homo sapiens), Q8TD30. Recombinant GPT2, coupled pyruvate oxidase/HRP Amplex Red fluorescence. Potency, µM (series often up to 57.7 µM), without a hit: at the top dose activity change, negative = inhibition, actives largely listed as inhibitors. 100,000 tested, 0.25% active; further: nearly all actives have a fitted effect of over 60% in size
Target sequence (Q8TD30 whole entry, looked up): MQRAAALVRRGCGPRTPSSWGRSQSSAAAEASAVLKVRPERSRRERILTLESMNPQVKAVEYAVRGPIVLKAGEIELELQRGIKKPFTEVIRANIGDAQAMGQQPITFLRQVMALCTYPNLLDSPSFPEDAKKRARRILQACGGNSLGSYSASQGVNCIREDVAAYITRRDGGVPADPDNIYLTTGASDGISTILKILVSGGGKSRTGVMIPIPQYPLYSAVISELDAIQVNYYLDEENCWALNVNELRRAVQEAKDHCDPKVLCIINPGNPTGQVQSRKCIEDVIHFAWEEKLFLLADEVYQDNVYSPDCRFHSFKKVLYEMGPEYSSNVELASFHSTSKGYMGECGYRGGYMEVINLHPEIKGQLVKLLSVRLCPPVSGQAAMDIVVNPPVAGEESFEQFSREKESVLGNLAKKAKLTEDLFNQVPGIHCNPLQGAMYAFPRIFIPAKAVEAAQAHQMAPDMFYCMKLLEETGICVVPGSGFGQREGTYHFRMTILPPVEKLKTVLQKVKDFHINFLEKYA
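Fluorescence of coupled pyruvate oxidase/HRP/Amplex Red system (50uM Amplex, 30 min, dark) reports pyruvate formed by GPT2. Enzyme reaction: 10ng/uL GPT2, 2mM L-alanine, 250uM a-KG, 30 min room temperature, pH 7.5; 50uM AOA control.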
NPR1 antag: Natriuretic polypeptide receptor (hNpr1) antagonism - Primary qHTS | Potency, µM (titrated, usually from 46.3 µM), for the others: top-dose activity change, negative = inhibition, most hits filed as inhibitors | Atrial natriuretic peptide receptor 1 (Homo sapiens), P16066 | 76,000 tested, 1.6% active | AID 1347048, 2019 | HEK293 hNpr1 GloSensor cGMP, ANP-stimulated luminescence; calls by dose curve; further: nearly all actives have a fitted effect of over 60% in size
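HEK293 cells stably expressing human Npr1 and cGMP GloSensor pGS-40F, loaded 2 h with 2% GloSensor reagent, given compound 30 min at room temperature. Luminescence read before and 20 min after 0.1 nM hNppA.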
HEK293 tox: Cytotoxic Profiling in HEK 293 Cell Line of Diverse Libraries Using Quantitative High-Throughput Screening. HEK 293 viability, ATP luminescence (CellTiter-Glo), 48-72 h. Potency, µM (series often up to 115 µM), for inactives: at the highest dose activity change, negative = cytotoxicity, hits mostly inhibitors. 94,000 tested, 6.6% active; further: nearly all actives have a fitted effect of over 60% in size
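HEK 293 cells at 250 cells/well were exposed to compounds by pintool transfer for 48 or 72 hr at 37 degree Celsius, 5% CO2. Viability was read as ATP-coupled luminescence with CellTiter-Glo after 10 min at room temperature.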
* marks the source's active call; other numbers are inactive results; ! = not confirmed by another sample; [ ] = dose if it differs, or a comment. The list is not random: actives were taken first. Their share in the collection is about 10%. Unless noted, the call rests on the fitted dose curve; in most records, active means well fitted curve in the direction sought with a large enough effect; inconclusive means small, poorly fitted or top-dose-only effect, or another doubt; inactive means no such curve, though single readings can be large; an effect the other way counts as inactive or inconclusive. On the % scale 0 is the no-effect control and ±100 the full control effect; potency means the concentration at half of the fitted maximal effect.

What do the screens show for `Cc1noc(C)c1-c1cc2c(cc(C)n2C)c(-c2cccc([S+](C)(=O)[O-])c2)n1`?
FLuc inh: inactive; 3T3 cytotox: 14µM*; GPT2 inhibitor: 3%[88.5 µM]; NPR1 antag: -17%[70.6 µM]; HEK293 tox: inconclusive

Results for Cn1ncc2c(C(=O)N3CCN(c4ncccn4)CC3)cc(-c3ccc(Cl)nc3)nc21 ?
3T3 cytotox: 35µM*!; GPT2 inhibitor: inconclusive; HEK293 tox: inconclusive

Results for O=C(Nc1ccccc1Br)NC1CCN(c2ccc(C(F)(F)F)cn2)C1 (stereo not drawn) ?
GPT2 inhibitor: -18%

How did O=C(NCCC1CCN(C(=O)Nc2ccccc2)CC1)c1ccc(F)cc1 do in these assays?
FLuc inh: inconclusive; 3T3 cytotox: -5%; GPT2 inhibitor: -4%; NPR1 antag: -14%; HEK293 tox: 2%

Results for N#Cc1cccc(-c2c(C(=O)NCCc3ccc(Cl)cc3)nc3sccn23)c1 ?
3T3 cytotox: -25%; GPT2 inhibitor: -6%; HEK293 tox: -26%

Results for Cn1ccnc1C(=O)N1CCC(Cc2ccc(CCC(=O)N3CCCC3)cc2)CC1 ?
3T3 cytotox: inconclusive; GPT2 inhibitor: -5%; HEK293 tox: 40µM*

How did COC1CCOC2(CCN(C(=O)c3cc(-c4ccc(F)cc4)n[nH]3)CC2)C1 (stereo not drawn) do in these assays?
FLuc inh: inactive; 3T3 cytotox: inconclusive; GPT2 inhibitor: 3%; NPR1 antag: 6%; HEK293 tox: -18%

Results for Cn1ncc2c(C(=O)NCCc3ccc(Cl)cc3)cc(-c3ccc(C(F)(F)F)cc3)nc21 ?
3T3 cytotox: -20%; HEK293 tox: 0%

How did COc1ccc(C2(C(=O)N3c4ccccc4CC3c3noc(C4CCOCC4)n3)CC2)cc1 (stereo not drawn) do in these assays?
FLuc inh: 25µM*; 3T3 cytotox: inconclusive; GPT2 inhibitor: -9%; NPR1 antag: -4%; HEK293 tox: inconclusive

What do the screens show for `Cc1nn(-c2ccccc2)c2c1C(C(C)C)N(C1CCN(C(=O)c3ccccn3)C1)C2=O` (stereo not drawn)?
3T3 cytotox: -21%; HEK293 tox: 45µM*

How did COCCNC(=O)C1(C)CCc2cnc(Nc3cccc(OC)c3)nc21 (stereo not drawn) do in these assays?
FLuc inh: inactive; 3T3 cytotox: inconclusive; GPT2 inhibitor: 1%[88.5 µM]; NPR1 antag: 1%[70.6 µM]; HEK293 tox: inconclusive

How did CC(C)(C)c1ccc(-n2ncc3c2CCCC3NC(=O)c2c[nH]c(=O)[nH]c2=O)cc1 (stereo not drawn) do in these assays?
FLuc inh: inconclusive; 3T3 cytotox: inconclusive; GPT2 inhibitor: 5%[11.5 µM]; NPR1 antag: 8.9µM*; HEK293 tox: 32µM*

What do the screens show for `COc1ccccc1NC(=O)c1cc(-c2ccccc2C(F)(F)F)nc2c1cnn2C`?
3T3 cytotox: inconclusive; HEK293 tox: 45µM*

What do the screens show for `COCCn1c(=O)c(C(=O)NCc2ccc(F)c(F)c2)nc2cccnc21`?
3T3 cytotox: -29%; GPT2 inhibitor: -5%; HEK293 tox: -11%

Results for CCN1c2cc(C(=O)Nc3ccc(C(N)=O)cc3)ccc2C(=O)N2CCCCC21 (stereo not drawn) ?
FLuc inh: inactive; 3T3 cytotox: 32µM*; GPT2 inhibitor: -2%; NPR1 antag: 19%; HEK293 tox: inconclusive

Results for Cc1ccc(NC(=O)N2CCc3c(c4ccccc4n3CC3CC3)C2)cc1 ?
FLuc inh: 14µM*; 3T3 cytotox: 25µM*; GPT2 inhibitor: inactive; NPR1 antag: -26%; HEK293 tox: inconclusive

What do the screens show for `O=C(NC[C@H]1Cn2c(-c3ccc4c(c3)OCO4)cnc2CO1)c1ccc2c(c1)OCO2`?
FLuc inh: inconclusive; 3T3 cytotox: 28µM*; GPT2 inhibitor: -17%[88.5 µM]; NPR1 antag: -27%[70.6 µM]; HEK293 tox: 63µM*

Results for Cc1cc2ncc(C(=O)NCc3cccc(C(F)(F)F)c3)cn2n1 ?
3T3 cytotox: inconclusive; GPT2 inhibitor: -7%[88.5 µM]; HEK293 tox: inconclusive

Results for CN(C)c1nccnc1OC1CCN(C(=O)CCCc2ccccc2)C1 (stereo not drawn) ?
FLuc inh: inconclusive; 3T3 cytotox: -11%; GPT2 inhibitor: 3%; NPR1 antag: 1%; HEK293 tox: 79µM*

Results for Cc1cc(-c2cc3c(cn2)CN(Cc2ccc4[nH]ccc4c2)CCN3)ccn1 ?
FLuc inh: 45µM*; 3T3 cytotox: inconclusive; GPT2 inhibitor: -10%[88.5 µM]; NPR1 antag: inconclusive; HEK293 tox: 71µM*

What do the screens show for `Cc1ccc(CNC(=O)c2cccc3c2CCN3C(=O)c2ccc(F)cc2)o1`?
FLuc inh: inactive; 3T3 cytotox: -14%; GPT2 inhibitor: inactive; NPR1 antag: -9%; HEK293 tox: inconclusive

How did O=C(NC1CCN(c2cc(-c3ccc(Cl)cc3)[nH]n2)C1)c1ccc(Br)cc1 (stereo not drawn) do in these assays?
FLuc inh: inactive; 3T3 cytotox: inconclusive; GPT2 inhibitor: inactive; NPR1 antag: -20%; HEK293 tox: inconclusive

Results for CCCOc1cccc(-c2cc3c(cc2OC)C(CO)CC(C)(C)CO3)c1 (stereo not drawn) ?
3T3 cytotox: 32µM*; HEK293 tox: 35µM*

Results for CCN1c2cc(C(=O)Nc3ccc(C)cc3C)ccc2C(=O)N2CCCCCC21 (stereo not drawn) ?
FLuc inh: inactive; 3T3 cytotox: inconclusive; GPT2 inhibitor: 1%; NPR1 antag: 0%; HEK293 tox: inconclusive

What do the screens show for `C=CCc1ccccc1OCCN(C)Cc1cc2ccc(F)cc2[nH]c1=O`?
FLuc inh: inactive; 3T3 cytotox: 35µM*; GPT2 inhibitor: -22%[11.5 µM]; NPR1 antag: inconclusive; HEK293 tox: 45µM*

Results for COc1ccc(CN2CCn3c(nn(-c4ccc(F)cc4F)c3=O)C2)cc1 ?
FLuc inh: inactive; 3T3 cytotox: -14%; GPT2 inhibitor: inactive; NPR1 antag: -14%; HEK293 tox: inconclusive

How did N#CC1CCN(C(=O)C2CCN(c3nccc(Nc4ccccc4Cl)n3)CC2)CC1 do in these assays?
3T3 cytotox: inconclusive; GPT2 inhibitor: inactive; HEK293 tox: inconclusive

What do the screens show for `CNC(=O)CCn1ncc2cc(OC3CCc4cccc(-c5ccc(OC)cc5)c43)ccc21` (stereo not drawn)?
FLuc inh: inactive; 3T3 cytotox: 50µM*; GPT2 inhibitor: -1%[88.5 µM]; NPR1 antag: -19%[70.6 µM]; HEK293 tox: 79µM*
